These results are taken from PubChem BioAssay.

A short description of assay [1]: inhibitors of TNFa-induced NFkB p65 translocation, primary screen, imaging, HUVEC, MLSMR starter and 10KST1 sets (AID 438;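 active = inhibition above 20% together with a positive visual image hit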;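 also: compound added about 3h40 before a 20 min TNFalpha stimulation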;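 as to inhibition: signal is the nuclear over cytoplasmic p65 intensity ratio per well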). The note with it: HUVEC TNFa-induced p65 nuclear translocation; cell count: measured here: nuclei count (cytotoxicity indicator), at 2.08 µM; inhibition: at 2 µM, stronger effect = higher value, 0% TNFa-plus-vehicle, 100% no-TNFa wells.
Assay [2] can be described thus: endothelial E-selectin expression blockers – imaging, HUVEC, immunofluorescence, MLSMR starter and 10KST1 sets, primary screen (AID 487;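 active = visually confirmed hit in the image check and inhibition above 20%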;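 as to inhibition: signal is fraction of cell area covered by stained E-selectin grains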;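 as to nuclei count: 100% = median nuclei count of all wells on the same plate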). The following applies: HUVEC TNFalpha-induced E-selectin immunofluorescence imaging, at 2 µM; inhibition: stronger effect = higher value; nuclei count: measured here: cell number, toxicity.
Assay [3] in a line: Primary imaging screen for DUSP6 inhibitors that restore phospho-Erk in transfected HeLa cells, chemical complementation (AID 609;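 active = compounds giving at least 50% inhibition in the cell-based MKP-3 phosphatase rescue imaging test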;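 as to inhibition: phospho-Erk level distribution per well compared with pooled transfected vehicle control wells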). The note with it: HeLa MKP-3 transfected, phospho-Erk imaging KS statistic, at 10 µM, cells stimulated with TPA for 15 min.
In assay [4] the target is Dual specificity protein phosphatase 6 (Homo sapiens) (UniProt Q16828). The description is as above. The following applies: HeLa MKP-3 transfected, phospho-Erk imaging KS statistic; at 10 µM; stronger effect = higher value; cells stimulated with TPA for 15 min.
Chain of Dual specificity protein phosphatase 6 (Homo sapiens) (Q16828 whole entry, looked up): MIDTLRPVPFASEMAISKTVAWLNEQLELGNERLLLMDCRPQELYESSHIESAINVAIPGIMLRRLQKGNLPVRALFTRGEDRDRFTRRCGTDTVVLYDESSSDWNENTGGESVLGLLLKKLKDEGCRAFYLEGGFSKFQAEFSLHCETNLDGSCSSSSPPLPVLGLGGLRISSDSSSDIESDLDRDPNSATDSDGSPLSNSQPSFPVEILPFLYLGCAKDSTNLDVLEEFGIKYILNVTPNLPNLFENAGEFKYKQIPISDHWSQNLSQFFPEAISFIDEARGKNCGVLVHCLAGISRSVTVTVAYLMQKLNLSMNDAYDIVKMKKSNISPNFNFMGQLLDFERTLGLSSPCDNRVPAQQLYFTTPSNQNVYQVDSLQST
The target of assay [5] is Voltage-gated potassium channel subunit beta-2 (Rattus norvegicus) (UniProt P62483). Put plainly: inhibitors of rat Kvbeta2 reductase activity – biochemical, NADPH fluorescence, primary screen (AID 622;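 active = fluorescence slope higher than the sample average by over 3 SD, cut at about -0.22 in these data, passing the limit was not always enough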;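 also: slope of raw intensity against log time taken from 70 to 1610 s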). The note with it: recombinant KvBeta, 4-cyanobenzaldehyde reduction, at 10 µM, stronger effect = higher value.
Chain of Voltage-gated potassium channel subunit beta-2 (Rattus norvegicus) (P62483 whole entry, looked up): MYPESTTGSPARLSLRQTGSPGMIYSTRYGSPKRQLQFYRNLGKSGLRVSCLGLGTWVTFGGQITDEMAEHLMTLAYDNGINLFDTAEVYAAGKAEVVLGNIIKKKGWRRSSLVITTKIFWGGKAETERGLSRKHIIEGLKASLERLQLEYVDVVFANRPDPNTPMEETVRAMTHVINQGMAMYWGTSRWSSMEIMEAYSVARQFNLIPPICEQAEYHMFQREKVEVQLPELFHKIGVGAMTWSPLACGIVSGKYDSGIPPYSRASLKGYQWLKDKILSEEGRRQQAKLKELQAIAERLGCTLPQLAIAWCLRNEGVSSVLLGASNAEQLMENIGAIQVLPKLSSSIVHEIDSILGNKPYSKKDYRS
The target is the same in assay [6]. Put plainly: enhancers of rat Kvbeta2 NADPH turnover – biochemical, NADPH fluorescence, primary screen (AID 623;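 active = NADPH fluorescence slope more negative than the mean of all samples by about 3 SD, 99.7% confidence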;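 also: fluorescence intensity change per second fitted from 20 to 320 s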). The note with it: Recombinant KvBeta, NADPH fluorescence decrease slope, 10 min; at 10 µM; stronger effect = lower value.
In assay [7] the target is Muscarinic acetylcholine receptor M4 (Homo sapiens) (UniProt P08173). Put plainly: M4-linked GIRK flux change, two-sided – cell-based, HEK293 M4/GIRK, thallium flux, BTC-AM, M4 allosteric agonist project, primary screen (AID 625).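 Also: thallium influx through GIRK channels coupled to M4 in HEK293 cells with BTC-AM dye.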 The following applies: at 10 µM, actives lie on both sides.
Chain of Muscarinic acetylcholine receptor M4 (Homo sapiens) (P08173 whole entry, looked up): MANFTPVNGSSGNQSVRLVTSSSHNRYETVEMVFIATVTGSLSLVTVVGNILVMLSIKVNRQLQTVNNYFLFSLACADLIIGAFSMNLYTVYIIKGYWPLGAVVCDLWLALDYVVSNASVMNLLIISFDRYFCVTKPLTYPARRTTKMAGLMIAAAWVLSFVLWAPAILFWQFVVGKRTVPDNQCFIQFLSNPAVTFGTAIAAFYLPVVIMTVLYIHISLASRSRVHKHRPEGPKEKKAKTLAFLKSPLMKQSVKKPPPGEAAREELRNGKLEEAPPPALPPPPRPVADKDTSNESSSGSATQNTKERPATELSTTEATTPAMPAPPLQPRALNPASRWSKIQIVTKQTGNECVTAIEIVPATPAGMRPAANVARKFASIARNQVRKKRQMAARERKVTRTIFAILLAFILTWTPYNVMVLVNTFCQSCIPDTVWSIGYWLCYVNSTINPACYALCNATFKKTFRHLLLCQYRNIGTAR
Assay [8] is described as follows: inhibitors of larval lipid processing in zebrafish, primary screen, whole organism, PED6 fluorescence, gall bladder and intestine (AID 686;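 active = a full or partial loss of lipid-probe fluorescence in the fish gall bladder, intestine or both, judged by eye; inactive = no fluorescence loss, or compound toxic to the fish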;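 also: larvae 5 to 7 days old with five fish per well; signal comes from phospholipase A2 cleavage of quenched PED6 carried via bile; overnight exposure to compound and PED6 before scoring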). The following applies: Zebrafish larvae PED6 lipid processing, fluorescence scoring; screened at 20 µM (by protocol).
A short description of assay [9]: loss of swimming-algae plug formation – whole organism, Chlamydomonas reinhardtii, WT vs cilia-less mutant, absorbance, 96-well, primary screen (AID 463189;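 active = inhibition at or above 50% relative to wild type and mutant plate controls; inactive = inhibition below 50%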;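 also: 0% = wild type cc124 cells in DMSO and 100% = ciliumless bld1 mutant cells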). The note with it: Chlamydomonas reinhardtii gravitaxis, OD600 absorbance, 2 days; at 10 µM; stronger effect = higher value.
Setting [10] is: measured here: cell density z-score.
The mark [11] stands for this setting: measured here: nuclear c-Myc green intensity z-score.
[12] abbreviates: measured here: nuclear pErk red intensity z-score, stronger effect = higher value.

Each structure is given as a SMILES string. Active and inactive are the calls of the source.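 The calls were made as follows, unless noted: active = fluorescence slope after compound addition differing from the mean of all tested samples at 99.7% confidence, mostly higher but some lower; inactive = the rest.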

Consider `COc1cc(S(=O)(=O)N2CCN(c3ccc(F)cc3)CC2)ccc1Cl`, for which, in assay [1], the cell count turned out to be 609. Further, the inhibition in assay [1] was -2.2% (inactive); in assay [2], -32.9% (inactive); in assay [4], -7.67% (inactive); in [9] it was -4.27% (inactive). The molecule also displayed a nuclei count in assay [2] of 124%. Moreover, the z-score is -0.486 in assay [3] (setting [10]), -0.838 in assay [3] (setting [11]) and 0.956 in [3] (setting [12]). Further, the values for the fluorescence slope in assay [5] and in [7] were -0.449 (inactive) and 0.00423 (inactive), respectively. Moreover, the NADPH fluorescence slope in [6] was -4.1e-05 (inactive). In addition, in assay [8], the result was inactive.
`CCOc1ccc2c(c1)n([O-])c1c([n+]2=O)CCCC1`: the cell count in [1] was found to be 345. The inhibition in assay [1] is 6.9% (inactive); in [2] it was -31.4% (inactive); in assay [4], 23.4% (inactive); in assay [9] it was 32.8% (inactive). The molecule also gave a nuclei count in [2] of 84.7%. Moreover, the z-score in assay [3] (setting [10]) is -0.67; in [3] (setting [11]), 0.548; in assay [3] (setting [12]), -1.91. The fluorescence slope is -0.4 (inactive) in assay [5] and 0.0052 (inactive) in [7]. Further, in [6], the NADPH fluorescence slope was -0.000101 (inactive). For the same molecule, in assay [8], the call was inactive.
On to `O=C1CC(C(=O)O)c2ccccc2N1` (centres undefined), for which the cell count in assay [1] was 589. Moreover, the inhibition was 5.9% (inactive) in assay [1], -180% (inactive) in assay [2], 15.4% (inactive) in [4] and 6% (inactive) in [9]. For the same molecule, the nuclei count in [2] came out at 135%. In addition, the z-score in assay [3] (setting [10]) was 0.749; in [3] (setting [11]), 0.0521; in [3] (setting [12]), -0.602. Also, the fluorescence slope in [5] was -0.465 (inactive); in assay [7], 0.00465 (inactive). Also, in assay [6], the NADPH fluorescence slope is -0.000133 (inactive). In [8], the molecule was called inactive.
In the case of `Clc1ccc(COc2ccccn2)c(Cl)c1`, the cell count in assay [1] amounted to 600. Besides, the inhibition in assay [1] is 2.8% (inactive); in assay [2], -15.4% (inactive); in assay [4], 23.8% (inactive); in assay [9], -0.499% (inactive). Moreover, in [2], the nuclei count came to 138%. For the same molecule, the z-score in [3] (setting [10]) was 0.311; in assay [3] (setting [11]) it was -1.08; in assay [3] (setting [12]) it was -1.17. The fluorescence slope in [5] is -0.387 (inactive); in [7], 0.00573 (inactive). For the same molecule, in [6], the NADPH fluorescence slope was -4.6e-05 (inactive). In addition, in assay [8], the result was inactive.
Turning to `CCOC(=O)C1CCN(c2nc3ccccc3nc2C(C#N)C(=O)OC(C)COC)CC1` (centres undefined), in [1], the cell count was 633. In addition, the inhibition in [1] was -11.6% (inactive); in [2], -4.7% (inactive); in assay [4], -5.81% (inactive); in assay [9], 6.91% (inactive). Besides, the nuclei count in [2] worked out at 160%. Also, the z-score in [3] (setting [10]) is 0.378; in assay [3] (setting [11]), -0.378; in assay [3] (setting [12]), -0.33. Moreover, the fluorescence slope in [5] was -0.488 (inactive); in assay [7] it was 0.00472 (inactive). Also, in [6], the NADPH fluorescence slope was -8.1e-05 (inactive). Besides, the result in [8] was inactive.
As for `CCCc1cc(=O)oc2c(CN3CCCC3)c(O)ccc12`, the cell count in [1] stood at 571. The inhibition in assay [1] was -10.8% (inactive); in [2] it was -11.6% (inactive); in assay [4], 0.671% (inactive); in assay [9] it was -1.86% (inactive). This molecule registered a nuclei count in [2] of 118%. Moreover, the values for the z-score in [3] (setting [10]), in assay [3] (setting [11]) and in assay [3] (setting [12]) were 0.0938, -0.952 and -1.55, respectively. The fluorescence slope in assay [5] was -0.0292 (inactive); in [7], 0.0058 (inactive). In addition, in assay [6], the NADPH fluorescence slope is 1.1e-05 (inactive). For the same molecule, the outcome in [8] was inactive.
`Cc1cc(C)n(CC(=O)c2ccccc2)c(=O)c1C#N`: the cell count in assay [1] was determined as 470. Besides, the inhibition is -3.8% (inactive) in assay [1], -112% (inactive) in assay [2], -3.95% (inactive) in assay [4] and -1.97% (inactive) in assay [9]. This molecule showed a nuclei count in assay [2] of 157%. The z-score in assay [3] (setting [10]) is -1.09; in [3] (setting [11]) it was 0.551; in assay [3] (setting [12]) it was 0.941. In addition, the fluorescence slope in assay [5] was -0.432 (inactive); in [7], 0.0047 (inactive). Besides, the NADPH fluorescence slope in assay [6] is -4.1e-05 (inactive). Further, the molecule was called inactive in assay [8].
In the case of `O=C1CCC(=O)N1c1nc2n(n1)C(c1ccccc1)C=C(c1ccc(Br)cc1)N2` (centres undefined), in [1], the cell count is 369. Also, the inhibition in [1] was 3% (inactive); in [2] it was -50% (inactive); in assay [4], 3.56% (inactive); in assay [9] it was 17.5% (inactive). The same molecule displayed a nuclei count in [2] of 71.6%. The z-score in assay [3] (setting [10]) was 0.246; in assay [3] (setting [11]), -0.538; in [3] (setting [12]) it was -1.14. The figures for the fluorescence slope in assay [5] and in assay [7] were -0.374 (inactive) and 0.0047 (inactive), respectively. Besides, in assay [6], the NADPH fluorescence slope was -9.5e-05 (inactive). Also, the outcome in assay [8] was inactive.
For the molecule `CCCCC(CCC(=O)Nc1ccc(C(=O)OC)cc1)C(=O)O` (centres undefined), the cell count in assay [1] was found to be 405. The inhibition in [1] is -4.7% (inactive); in [2] it was -189% (inactive); in assay [4], 14% (inactive); in [9], 25.1% (inactive). In assay [2], this molecule gave a nuclei count of 152%. Moreover, the results for the z-score in [3] (setting [10]), in assay [3] (setting [11]) and in assay [3] (setting [12]) were 0.378, -1.21 and -0.623, respectively. The results for the fluorescence slope in [5] and in assay [7] were -0.439 (inactive) and 0.00484 (inactive), respectively. Also, in assay [6], the NADPH fluorescence slope was -0.000105 (inactive). For the same molecule, in [8], the call was inactive.
With `CCn1nc(NC(=O)c2ccco2)c2cc3ccccc3nc21`, the cell count in assay [1] is 700. For the same molecule, the inhibition in [1] was -11.3% (inactive); in assay [2], -20.2% (inactive); in [4], -6.48% (inactive); in assay [9] it was -8.58% (inactive). For the same molecule, the nuclei count in [2] turned out to be 168%. In addition, the z-score in [3] (setting [10]) was -0.0808; in assay [3] (setting [11]), 0.362; in assay [3] (setting [12]), -0.0698. The fluorescence slope in assay [5] is -0.404 (inactive); in [7], 0.0055 (inactive). Also, in assay [6], the NADPH fluorescence slope is -4.1e-05 (inactive). In assay [8], the molecule was called inactive.
On to `N#Cc1c(N2CCOCC2)nc(-c2ccco2)c2c1CCCC2`, for which, in [1], the cell count was 536. Moreover, the inhibition in assay [1] is -3% (inactive); in assay [2], -19.5% (inactive); in assay [4], -2.09% (inactive); in assay [9], 18.9% (inactive). In addition, in assay [2], the nuclei count came to 96.6%. The z-score in assay [3] (setting [10]) is 0.112; in assay [3] (setting [11]), 0.592; in assay [3] (setting [12]), -1.17. In addition, the fluorescence slope in [5] is -0.412 (inactive); in [7], 0.00398 (inactive). Besides, the NADPH fluorescence slope in [6] is -2e-05 (inactive). Further, the result in assay [8] was inactive.
For the molecule `CC(C)CSc1nc(N2CCOCC2)c2c(c1C#N)CC(C)(C)SC2`, the cell count in assay [1] was found to be 574. Also, the inhibition was -6% (inactive) in assay [1], -69.8% (inactive) in assay [2], -5.81% (inactive) in [4] and 25.7% (inactive) in assay [9]. For the same molecule, the nuclei count in assay [2] is 145%. Moreover, the values for the z-score in [3] (setting [10]), in assay [3] (setting [11]) and in assay [3] (setting [12]) were -0.439, -0.915 and -0.541, respectively. The fluorescence slope in assay [5] was -0.424 (inactive); in assay [7] it was 0.00667 (inactive). Moreover, the NADPH fluorescence slope in assay [6] was -8.1e-05 (inactive). For the same molecule, the molecule was classed as inactive in assay [8].
Regarding `CCCCCCOc1ccc(N2C(=O)CC(N3CCN(C(=O)c4ccco4)CC3)C2=O)cc1` (centres undefined), the cell count in assay [1] was 632. The inhibition was 8.2% (inactive) in [1], -105% (inactive) in assay [2], 10.1% (inactive) in assay [4] and 5.01% (inactive) in assay [9]. This molecule registered a nuclei count in assay [2] of 150%. Also, the z-score in [3] (setting [10]) is 0.106; in [3] (setting [11]), -0.155; in assay [3] (setting [12]), -0.8. In addition, the figures for the fluorescence slope in assay [5] and in assay [7] were -0.487 (inactive) and 0.00531 (inactive), respectively. For the same molecule, the NADPH fluorescence slope in assay [6] was -3.5e-05 (inactive). Moreover, in assay [8], the call was inactive.
